Screening results: PubChem, The Scripps Research Institute Molecular Screening Center
HTR5A inv ctr = HTR5A inverse agonists in luminescence cell assay, primary screen, counter-screen for OPRM1-OPRD1 heterodimer inverse agonist project, full-deck HTS | 5-hydroxytryptamine receptor 5A (Homo sapiens), P47898 | HTR5A cell line, inverse agonism | 0.083% of 340,000 active | inhibition, % at 9.3 µM; in the data active means inhibition mostly above about 23%, no sharp cut-off; inactive means mostly below about 18%
MOR-DOR ag-1 = agonists of OPRM1-OPRD1 heterodimerization, primary screen, cell-based, luminescence | cells | activation, % at 9.3 µM | 0.3% of 340,000 active | AID 504326, 2011
HTR5A ag ctr = HTR5A agonists in luminescence cell assay, primary screen, counter-screen for OPRM1-OPRD1 heterodimer agonist project, full-deck HTS; 5-hydroxytryptamine receptor 5A (Homo sapiens), P47898; cell-based; activation, % at 9.3 µM; 0.61% of 340,000 active; AID 504692, 2011; in the data active means activation mostly above about 9.5%, no sharp cut-off; inactive means mostly below about 7.6%
MOR-DOR inv ag = inverse agonists of MOR-DOR heterodimerization, primary screen, cell-based, luminescence; Mu-type opioid receptor (Homo sapiens) + Delta-type opioid receptor (Homo sapiens), …; inhibition, % at 9.3 µM; cell-based MOR-DOR heterodimer luminescence, inverse agonism; AID 504357, 2011; 0.21% of 340,000 active; in the data active means inhibition above about 22%, passing the limit was not always enough
MOR-DOR ag-2 = OPRM1-OPRD1 heterodimerization promoters, counter-screen for HTR5A agonist project, cell-based, luminescence. shares compounds with HTR5A ag ctr. U2OS counter-screen cells, complementation luminescence, 3 h. activation, % at 9.3 µM. 13% of 800 active
HTR5A ag conf = HTR5A agonists, retest of hits, confirmation, cell-based, luminescence; 17% of 800 active; HTR5A agonist cell assay; activation, % at 9.3 µM; shares compounds with HTR5A ag ctr; in the data active means activation above about 17%
Hits are given with their value; i = inactive; nt = no result shown; ! = not active in a repeat. This is a sample that favours compounds with a hit; in the whole collection about 1.1% have one here. Unless noted, no stated cut-off is given here; in the data, active means activation above about 18%; inactive means the rest.

SMILES	HTR5A inv ctr	MOR-DOR ag-1	HTR5A ag ctr	MOR-DOR inv ag	MOR-DOR ag-2	HTR5A ag conf
CCCCn1c(N)c(N(CCC(C)C)C(=O)C2=NN(c3cc(C)ccc3C)C(=O)CC2)c(=O)[nH]c1=O	i	i	i	i	nt	nt
CC(C)(C)c1ccc(Oc2ccc(NC(=O)c3ccco3)cn2)cc1	i	i	16	i	28	i
Cc1onc(-c2ccccc2)c1C(=O)N/N=C/c1ccc([N+](=O)[O-])c(O)c1	i	i	20	i	i	i
O=C(C1CCN(S(=O)(=O)c2ccc3c(c2)OCCO3)CC1)N1CCc2ccccc21	i	i	33	i	i	23
CC(C)c1ccc(/C=C/C(=O)Nc2nc3ccc([N+](=O)[O-])cc3s2)cc1	i	i	i	i	nt	nt
C=CCn1c(C(CCC(C)C)CC(C)(C)O)n[nH]c1=S (stereo not drawn)	i	i	i	i	nt	nt
COc1ccc(C(=O)NC2CCCCCC2)cc1S(=O)(=O)Nc1ccc(Br)cc1	i	i	15	i	i	i
COc1ccc(-c2nc(C#N)c(N3CCc4ccccc4C3)o2)cc1OC	i	i	18	i	i	i
O=C(CSc1nnc(COc2ccc(F)cc2)o1)N1c2ccccc2CCc2ccccc21	i	i	i	i	nt	nt
COCc1ccc(CN2CCCC(C(=O)Nc3ccccc3-c3ccc(OC)cc3)C2)o1 (stereo not drawn)	i	i	i	i	nt	nt
CCC(C)(C)C(=O)Nc1ncc(S(=O)(=O)c2ccc([N+](=O)[O-])cc2)s1	i	i	i	i	nt	nt
CC1(C)CC(n2c(NCCO)nc3c(c2=O)C2(CCCC2)Cc2ccccc2-3)CCO1 (stereo not drawn)	i	i	23	i	i	i
CC(NC(=O)c1ccco1)c1ccc2c(c1)OCCO2 (stereo not drawn)	i	i	15	i	i	i
O=C(NCCc1c[nH]c2ccccc12)C(=O)NCC1OCCN1S(=O)(=O)c1ccccc1 (stereo not drawn)	i	i	36	i	i	57
Cc1cccc(Cl)c1OCCN1CCCC1	i	i	i	i	nt	nt
Fc1ccc(/C=N/Nc2ncnc3nc[nH]c23)cc1F	i	i	i	i	nt	nt
O=C(CCc1nnc(-c2ccsc2)o1)NCc1ccccc1OC(F)(F)F	i	i	i	i	nt	nt
CCCN1C[C@H](CSC)C[C@@H]2c3cccc4[nH]cc(c34)C[C@H]21	i	i	90	i	38	i
O=C(NCc1ccc(F)cc1)Nc1ccccc1	i	i	i	i	nt	nt
CCOC(=O)C1CCN(C(=O)c2ccccc2N(C)S(C)(=O)=O)CC1	i	i	i	i	nt	nt
COC(=O)C(NC(=O)c1c(C)nn(C)c1Cl)c1ccccc1 (stereo not drawn)	i	i	i	i	nt	nt
O=C1COc2ccc(S(=O)(=O)NCc3ccc(Cl)cc3)cc2N1	i	i	i	i	nt	nt
COc1cc2nc(N3CCN(c4cc(C)ccc4C)CC3)nc(N)c2cc1OC	i	i	17	i	i	i
O=C(COC(=O)/C=C/c1ccco1)Nc1ccccc1	i	i	i	i	nt	nt
O=C(NCCCO)C(=O)NCC1OCCCN1S(=O)(=O)c1cccs1 (stereo not drawn)	i	i	17	i	i	i
CCOC(=O)C(=O)/C(C#N)=C/Nc1ccccc1	i	i	i	i	nt	nt
O=C(Nc1ccccc1)c1ncoc1-c1ccc(Cl)cc1	i	i	19	i	i	i
CC1CCC(C(C)C)C(OC(=O)Cn2c(-c3ccc(Br)cc3)[n+](C)c3ccccc32)C1 (stereo not drawn)	i	i	17	i	50!	i
CCn1ccnc1CNCc1cn(-c2cc(C)ccc2C)nc1-c1ccccc1	i	i	i	i	nt	nt
